Screening results from PubChem.
Rv3671c inh: inhibits the M. tuberculosis serine protease Rv3671c; 0.048% of 320,000 active; P9WHR9; inhibition, % at 5.96 µM; in the data active means inhibition above about 38%;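 further: extracellular domain of Rv3671c used as enzyme; 0% = enzyme with DMSO and 100% = no enzyme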
GDH-TPI counter-1: counter-screen for M. tuberculosis FBA inhibitors: GDH-TPI coupled enzymes | AID 588335 | 1.2% of 360,000 active | GDH-TPI coupled enzyme counterscreen, NADH absorbance | inhibition, % at 4.8 µM; in the data active means inhibition above about 30%;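 further: 0% = DMSO wells and 100% = wells lacking the enzyme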
Mtb FBA inh: inhibitors of M. tuberculosis fructose-bisphosphate aldolase | P9WQA3 | purified M. tuberculosis FBA, fluorescence read-out | inhibition, % at 1 µM | 2.3% of 360,000 active;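 further: 0% = vehicle and 100% = reference inhibitor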
Target sequence (P9WQA3 whole entry, looked up): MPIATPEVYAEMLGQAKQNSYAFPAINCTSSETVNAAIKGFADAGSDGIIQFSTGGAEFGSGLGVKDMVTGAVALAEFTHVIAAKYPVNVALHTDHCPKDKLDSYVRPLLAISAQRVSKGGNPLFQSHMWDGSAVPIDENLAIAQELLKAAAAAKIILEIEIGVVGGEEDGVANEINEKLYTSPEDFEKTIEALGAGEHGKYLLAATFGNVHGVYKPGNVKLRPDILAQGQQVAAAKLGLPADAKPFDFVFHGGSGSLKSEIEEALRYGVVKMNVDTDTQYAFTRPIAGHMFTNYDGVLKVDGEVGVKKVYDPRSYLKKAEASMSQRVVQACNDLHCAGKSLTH
FadD28 binding: inhibitors of Mycobacterium tuberculosis FadD28 bisubstrate binding. inhibition, % at 12.5 µM. FadD28 bisubstrate probe binding, fluorescence polarization. AID 588549. 0.22% of 360,000 active; in the data active means inhibition above about 8.5%, passing the limit was not always enough
BioA inh: BioA (M. tuberculosis) enzyme inhibition; purified M. tuberculosis BioA enzyme, plate reader; inhibition, % at 9.99 µM; 0.096% of 360,000 active; AID 602481; in the data active means inhibition above about 40%
Mtb FBA confirm: confirmation of M. tuberculosis fructose-bisphosphate aldolase inhibitors; shares compounds with Mtb FBA inh; purified M. tuberculosis FBA, fluorescence read-out; inhibition, % at 1 µM; 78% of 5,600 active; AID 651616;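 further: 0% = vehicle wells and 100% = reference inhibitor wells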
GDH-TPI counter-2: counter-screen for M. tuberculosis FBA inhibitors: GDH-TPI coupled enzyme inhibition. shares compounds with Mtb FBA inh. GDH-TPI coupled enzyme counterscreen, fluorescence. inhibition, % at 1 µM. 81% of 5,600 active. AID 652141; in the data active means inhibition above about 10%
Numbers without * were called inactive; . = no result shown; + = active, no number. Sampled rows, rich in hits. Any-hit rate of the full collection: about 3%. Unless noted, no stated cut-off is given here; in the data, active means inhibition above about 27%; inactive means the rest.

SMILES	Rv3671c inh	GDH-TPI counter-1	Mtb FBA inh	FadD28 binding	BioA inh	Mtb FBA confirm	GDH-TPI counter-2
C[C@@H]1CN([C@@H](C)CO)C(=O)c2cccc(NS(=O)(=O)c3cn(C)cn3)c2O[C@@H]1CN(C)C	.	.	.	.	-1	.	.
CCCN(C)C[C@@H]1Oc2ncc(-c3ccc(OC)cc3)cc2C(=O)N([C@H](C)CO)C[C@@H]1C	.	.	.	.	1	.	.
C[C@@H]1CN([C@H](C)CO)S(=O)(=O)c2ccc(-c3ccc(F)cc3)cc2O[C@H]1CN(C)C	.	.	.	.	2	.	.
CCOC(=O)c1sc(=S)n(C)c1NC(=O)c1cccc(Br)c1	-4	25	2	0	0	.	.
C[C@@H]1CN([C@@H](C)CO)C(=O)c2cc(C#CCN(C)C)cnc2O[C@H]1CN(C)S(=O)(=O)c1ccccc1	.	.	.	.	4	.	.
Cn1cnc(S(=O)(=O)Nc2ccccc2C(=O)NCC2CC2)c1	1	1	29*	-4	.	82*	64*
CCn1cc(-c2cc(C(=O)O)c3ccccc3n2)cn1	4	3	54*	0	.	60*	44*
COc1ccc(-c2cc(C(F)(F)F)n3nc(C(=O)NCc4ccco4)cc3n2)cc1	-9	34*	47*	-1	.	106*	80*
O=C(CSc1n[nH]c(-c2ccc(S(=O)(=O)N3CCCCC3)cc2)n1)Nc1nccs1	-50	18	61*	0	.	65*	47*
COc1ccc(/C=C/C(=O)OCC(=O)NC2CCCCCC2)cc1	.	20	-2	0	-1	.	.
CCN1[C@H](C(=O)NCC2CC2)[C@@H](CO)[C@@H]2Cn3c(ccc(-c4ccccc4OC)c3=O)[C@@H]21	.	.	.	.	-2	.	.
Cc1ccc(CNS(=O)(=O)c2ccc(-c3cnc(C4CC4)o3)cc2)cc1	-3	1	41*	-2	0	40*	25*
COCCNC(=O)c1cc(-c2ccc(-c3ccccc3)cc2)nc2ccccc12	-20	17	108*	-5	-2	+	+
C[C@H]1CN([C@@H](C)CO)C(=O)c2cc(NS(C)(=O)=O)ccc2O[C@@H]1CN(C)C(=O)Nc1cccc2ccccc12	.	.	.	.	-11	.	.
Cc1noc(C)c1S(=O)(=O)Nc1ccc2c(c1)C(=O)N([C@@H](C)CO)C[C@H](C)[C@@H](CN(C)Cc1ccc(C(F)(F)F)cc1)OCCCC[C@@H](C)O2	.	.	.	.	2	.	.
O=C(C[C@@H]1CC[C@@H](NC(=O)c2ccc3c(c2)OCO3)[C@@H](CO)O1)NC1Cc2ccccc2C1	.	.	.	.	1	.	.
COc1ccccc1CNC(=O)C[C@@H]1CC[C@@H]2[C@H](COC[C@@H](O)CN2Cc2ccc3c(c2)OCO3)O1	.	.	.	.	0	.	.
CCn1c(-c2cc(-c3ccc(OC(C)C)cc3)nc3ccccc23)n[nH]c1=S	-6	16	83*	-3	3	-1	0
Cn1cnc(S(=O)(=O)N2C[C@@H](O)COC[C@@H]3O[C@@H](CC(=O)NC4Cc5ccccc5C4)CC[C@H]32)c1	.	.	.	.	0	.	.
Cc1c(OC(C)C(=O)NCc2ccncc2)ccc2c3c(c(=O)oc12)CCCC3 (stereo unspecified)	-5	12	34*	-3	16	0	-3
CC(C)c1ccc(NC(=S)N2CCN(C)CC2)cc1	.	8	32*	-1	-3	0	-4
CN(C)c1ccc(-c2ccnc3c2CC(C)(C(=O)NCc2ccco2)O3)cc1 (stereo unspecified)	.	14	31*	-1	0	73*	52*
O=c1nc2ccccn2c2ccc(S(=O)(=O)N3CCCCC3)cc12	-1	11	99*	.	0	111*	85*
CC(=O)c1sc(=S)n(-c2ccc(Cl)cc2)c1C	-5	11	0	-1	.	.	.
C[C@H](CO)N1C[C@H](C)[C@H](CN(C)C(=O)c2ccccc2)OCCCC[C@H](C)Oc2ccc(NS(=O)(=O)c3ccccc3)cc2C1=O	.	.	.	.	0	.	.
SMILES	Rv3671c inh	GDH-TPI counter-1	Mtb FBA inh	FadD28 binding	BioA inh	Mtb FBA confirm	GDH-TPI counter-2
COc1ccc(-c2c(C#N)c(N)nc3c2CCC3)cc1	-2	2	53*	-5	.	136*	93*
c1ccc2c(c1)oc1c(-c3cccc4nccn34)cccc12	.	19	90*	-2	0	50*	44*
Cc1c(C(=O)N2CCCC2)sc(NC(=O)c2ccccc2)c1C#N	-4	26	-1	1	-2	.	.
CCOc1cc(C)cc2oc(=O)c3c(c12)CCCC3	-1	1	8	.	0	.	.
COc1ccccc1C(=O)Nc1ccc2c(c1)C(=O)N(C)[C@H]1CC[C@H](CC(=O)NCCc3ccncc3)O[C@H]1CO2	.	.	.	.	-3	.	.
COc1ccc(-n2nc3ccc(N)cc3n2)cc1Cl	-9	24	64*	-1	0	50*	44*
COc1cc(/C=C2\SC(=Nc3ccccc3)NC2=O)cc(Cl)c1O	-20	2	-11	6	-13	.	.
Cc1ccsc1-c1nc(-c2ccccc2)c(-c2ccccc2)[nH]1	-8	17	29*	-2	-1	91*	74*
Nc1ccc2oc(-c3ccccn3)nc2c1	-4	15	0	-2	-2	.	.
COc1ccc(/C=C(/NC(=O)c2ccccc2)C(=O)NCc2ccncc2)cc1	-7	15	2	-2	-1	.	.
C=CCOc1ccc(-c2n[nH]c(=S)o2)cc1	3	4	35*	-3	0	87*	76*
Cc1ccc(Oc2ccc(NC(=O)CSc3n[nH]c(N)n3)cc2)cc1	1	11	32*	-5	.	-1	-3
CCCCc1cc(=O)oc2cc(OCC(=O)N3CCOCC3)ccc12	-4	16	30*	-2	3	139*	101*
CN1CCN(C(=O)c2cccc(-c3cccc4nccn34)c2)CC1	.	13	16	1	1	.	.
CCN(CC)CCNC(=O)c1cn(CCOC)c(=O)c2c1c1ccccc1n2C	-9	17	25	-4	0	.	.
O=C(C[C@H]1CC[C@@H]2[C@H](COC[C@@H](O)CN2CC2CCOCC2)O1)NCC1CC1	.	.	.	.	-2	.	.
CN1c2ccsc2C(O)=C(C(=S)Nc2ccccc2)S1(=O)=O	3	30	0	-2	2	.	.
COC(=O)c1ccc2cc(OC)c(OC)cc2c1	.	-2	13	0	-1	.	.
Cn1c(=O)c2cc(NC(=O)CCc3ccc4c(c3)OCO4)ccc2n1Cc1ccc(F)cc1	.	5	85*	-1	-2	48*	21*
Cc1cc(=O)oc2cc(OCC(=O)OCC(=O)Nc3ccccc3F)ccc12	0	9	54*	0	.	169*	147*
Cc1ccc(Cn2c(=N)c(S(=O)(=O)c3ccc(Br)cc3)cc3c(=O)n4ccccc4nc32)cc1	3	2	2	-4	0	.	.
